Five compounds from PubChem BioAssay can be followed below.

Molecules are shown by their SMILES. Active and inactive are the calls of the source.

Test [1] in a line: small molecules captured by biotinylated probe aFSTL3 – biochemical, small-molecule microarray, fluorescence 635/667, stem cell growth factor project, primary screen (AID 1064).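 Further: measures binding of the biotinylated anti-FSTL3 antibody to printed compounds.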 To be noted: higher = more signal.
A short description of test [2]: binders from COS7 lysate, DM2A8 probe, primary screen, torsin A project, cell lysate, small-molecule microarray, fluorescence 635/667 (AID 1065). To be noted: higher = more signal, COS7 lysate expressing mutant human TOR1A.
Test [3] in a line: small molecules captured by biotinylated probe aFGF2 – biochemical, small-molecule microarray, fluorescence 635/667, stem cell growth factor project, primary screen (AID 1067).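 Further: measures binding of biotinylated aFGF2 protein to printed compounds on slides; z-score merges feature fluorescence and signal-to-noise across triplicate slides.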 To be noted: higher = more signal.
Test [4] in a line: small molecules captured by biotinylated probe aFGF10 – biochemical, small-molecule microarray, fluorescence 635/667, stem cell growth factor project, primary screen (AID 1071).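 Further: score merges 667 nm spot intensity and signal to noise from triplicate slides.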 To be noted: higher = more signal.
Test [5] concerns the target Neurogenic locus notch homolog protein 2 (Homo sapiens) (UniProt Q04721). Nature of the test: small molecules binding Notch2 protein – biochemical, small-molecule microarray, 635 nm fluorescence, stem cell growth factors, primary screen (AID 1073). To be noted: higher = more signal.
For test [6], the target named is Pro-neuregulin-1, membrane-bound isoform (Homo sapiens) (UniProt Q02297). In words: small molecules binding neuregulin-1 protein – biochemical, small-molecule microarray, fluorescence 635/667, psychiatric disease protein project, primary screen (AID 1075).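 Further: score combines 667 nm spot fluorescence with signal to noise.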 To be noted: NRG1 binding, 635 nm fluorescence, higher = more signal.
Pro-neuregulin-1, membrane-bound isoform (Homo sapiens), sequence (Q02297 whole entry, looked up, the tested form may be a part, canonical isoform): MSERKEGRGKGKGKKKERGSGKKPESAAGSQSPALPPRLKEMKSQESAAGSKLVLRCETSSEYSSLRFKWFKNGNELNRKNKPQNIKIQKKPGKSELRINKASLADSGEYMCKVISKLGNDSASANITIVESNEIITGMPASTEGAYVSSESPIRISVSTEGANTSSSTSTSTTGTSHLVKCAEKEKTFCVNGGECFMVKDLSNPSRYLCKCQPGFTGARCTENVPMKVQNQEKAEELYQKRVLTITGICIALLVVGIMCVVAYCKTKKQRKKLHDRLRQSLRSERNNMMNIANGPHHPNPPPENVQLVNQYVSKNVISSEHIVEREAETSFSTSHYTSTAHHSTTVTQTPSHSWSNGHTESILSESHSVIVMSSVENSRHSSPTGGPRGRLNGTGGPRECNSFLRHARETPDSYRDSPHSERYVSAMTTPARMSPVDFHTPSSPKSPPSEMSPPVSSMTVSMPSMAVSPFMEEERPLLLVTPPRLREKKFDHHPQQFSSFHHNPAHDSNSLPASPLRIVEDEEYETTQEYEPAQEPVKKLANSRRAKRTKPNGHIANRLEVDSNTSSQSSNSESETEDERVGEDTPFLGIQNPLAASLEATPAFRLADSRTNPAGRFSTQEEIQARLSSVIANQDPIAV
The test system of test [7] is Neuregulin-1 EGF-like domain. Nature of the test: small molecules binding NRG1 EGF domain – biochemical, small-molecule microarray, 635 nm fluorescence, primary screen (AID 1081).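 Further: binding of the protein to compounds printed on small-molecule microarray slides.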 To be noted: higher = more signal.
Test [8] can be described thus: FRG1 expression reporter modulators in myotubes – cell-based, C2C12 myotubes, firefly/Renilla luciferase, luminescence, FRG1 inhibition for FSHD, primary screen (AID 1084). To be noted: FRG1 promoter luciferase, higher = more signal, called active from +8 up or from −8 down.
A short description of test [9]: small molecules captured by biotinylated probe aFST – biochemical, small-molecule microarray, fluorescence 635/667, stem cell growth factor project, primary screen (AID 1086).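 Further: score merges 667 nm fluorescence with signal-to-noise of each printed compound spot.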 The conditions noted are these: higher = more signal.
A short description of test [10]: binders of probe aHhip on microarray, primary screen, stem cell growth factor project, biochemical, small-molecule microarray, fluorescence 635/667 (AID 1087).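 Further: score merges spot fluorescence at 667nm with spot signal to noise ratio.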 To be noted: higher = more signal.
For test [11], the system named is PRMT1 (protein arginine N-methyltransferase 1). In words: small molecules binding arginine methyltransferase PRMT1 – biochemical, small-molecule microarray, 635 nm fluorescence, primary screen (AID 1088).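 Further: binding of Prmt1 protein to compounds spotted on small-molecule microarray slides.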 The conditions noted are these: higher = more signal.
Test [12] in a line: growth effects on S. cerevisiae YJM789 – YJM789 clinical isolate, OD600, 24 h, basal, primary screen (AID 1089).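 Further: growth of clinical yeast isolate S. cerevisiae YJM 789 seeded 1000 cells per well; test concentration not given here.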 The conditions noted are these: higher = more signal, called active from +8 up or from −8 down.
Test [13] in a line: S. pombe growth modifiers, basal conditions – strain 972, OD600, 24 h, no modulator, primary screen (AID 1090).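 Further: basal condition with compound alone and no growth modifier present; test concentration not given here.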 The conditions noted are these: S. pombe 972 growth, higher = more signal, called active from +8 up or from −8 down.
Test [14] can be described thus: budding yeast growth modifiers under rapamycin – strain BY4716, OD600, 96 h, primary screen (AID 1091). Further: test concentration not given here. To be noted: S. cerevisiae BY4716 + rapamycin, higher = more signal, called active from +8 up or from −8 down.
The target of test [15] is Torsin-1A-interacting protein 2 (Homo sapiens) (UniProt Q8NFQ8). Nature of the test: small molecules binding lysate-expressed LULL1 – cell lysate, human LULL1 lysate, 635/667 nm fluorescence, primary screen (AID 1092).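 Further: probe is lysate of COS7 cells overexpressing human LULL1; score merges per-feature 667 nm fluorescence with signal-to-noise.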 The conditions noted are these: small-molecule microarray, hLULL1 lysate binding, 635 nm fluorescence; higher = more signal.
Torsin-1A-interacting protein 2 (Homo sapiens), sequence (Q8NFQ8 whole entry, looked up): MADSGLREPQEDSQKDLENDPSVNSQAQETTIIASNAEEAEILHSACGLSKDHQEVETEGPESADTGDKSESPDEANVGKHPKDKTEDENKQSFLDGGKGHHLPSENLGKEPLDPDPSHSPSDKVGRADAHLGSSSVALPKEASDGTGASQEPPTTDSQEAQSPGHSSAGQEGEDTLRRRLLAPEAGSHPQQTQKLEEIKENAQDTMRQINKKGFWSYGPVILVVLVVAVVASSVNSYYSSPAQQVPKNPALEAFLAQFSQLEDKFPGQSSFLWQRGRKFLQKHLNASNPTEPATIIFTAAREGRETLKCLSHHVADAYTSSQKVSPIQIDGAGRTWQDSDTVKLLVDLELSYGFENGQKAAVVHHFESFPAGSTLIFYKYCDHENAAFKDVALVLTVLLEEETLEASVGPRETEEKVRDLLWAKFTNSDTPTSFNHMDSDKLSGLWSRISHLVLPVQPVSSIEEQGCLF
Test [16] is described as follows: optical density change of DRC41 E. coli – strain DRC41, OD650, 24 h, E. coli filamentation project, primary screen (AID 1093).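 Further: MC1000 strain lacking acrAB efflux and sulA so SOS filamentation is blocked; test concentration not given here.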 The conditions noted are these: E. coli DRC41 growth, higher = more signal, called active from +8 up or from −8 down.
Test [17] in a line: probe aLefty2 binding to arrayed compounds – biochemical, biotinylated probe, 635/667 nm fluorescence, primary screen (AID 1094).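 Further: score merges spot fluorescence near 667 nm with spot signal-to-noise ratio.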 The conditions noted are these: small-molecule microarray, higher = more signal.
In test [18] the test system is Noggin (protein binding on small-molecule microarray). In words: small molecules binding Noggin protein – biochemical, 635/667 nm fluorescence, primary screen (AID 1095).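 Further: score merges 667 nm feature fluorescence with signal to noise over triplicate slides.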 To be noted: 635 nm fluorescence, higher = more signal.
Test [19] deals with Neurogenic locus notch homolog protein 3 (Homo sapiens) (UniProt Q9UM47). In words: small molecules binding NOTCH3 protein – biochemical, 635/667 nm fluorescence, primary screen (AID 1096). The conditions noted are these: small-molecule microarray, 635 nm fluorescence, higher = more signal.
Neurogenic locus notch homolog protein 3 (Homo sapiens), sequence (Q9UM47 whole entry, looked up): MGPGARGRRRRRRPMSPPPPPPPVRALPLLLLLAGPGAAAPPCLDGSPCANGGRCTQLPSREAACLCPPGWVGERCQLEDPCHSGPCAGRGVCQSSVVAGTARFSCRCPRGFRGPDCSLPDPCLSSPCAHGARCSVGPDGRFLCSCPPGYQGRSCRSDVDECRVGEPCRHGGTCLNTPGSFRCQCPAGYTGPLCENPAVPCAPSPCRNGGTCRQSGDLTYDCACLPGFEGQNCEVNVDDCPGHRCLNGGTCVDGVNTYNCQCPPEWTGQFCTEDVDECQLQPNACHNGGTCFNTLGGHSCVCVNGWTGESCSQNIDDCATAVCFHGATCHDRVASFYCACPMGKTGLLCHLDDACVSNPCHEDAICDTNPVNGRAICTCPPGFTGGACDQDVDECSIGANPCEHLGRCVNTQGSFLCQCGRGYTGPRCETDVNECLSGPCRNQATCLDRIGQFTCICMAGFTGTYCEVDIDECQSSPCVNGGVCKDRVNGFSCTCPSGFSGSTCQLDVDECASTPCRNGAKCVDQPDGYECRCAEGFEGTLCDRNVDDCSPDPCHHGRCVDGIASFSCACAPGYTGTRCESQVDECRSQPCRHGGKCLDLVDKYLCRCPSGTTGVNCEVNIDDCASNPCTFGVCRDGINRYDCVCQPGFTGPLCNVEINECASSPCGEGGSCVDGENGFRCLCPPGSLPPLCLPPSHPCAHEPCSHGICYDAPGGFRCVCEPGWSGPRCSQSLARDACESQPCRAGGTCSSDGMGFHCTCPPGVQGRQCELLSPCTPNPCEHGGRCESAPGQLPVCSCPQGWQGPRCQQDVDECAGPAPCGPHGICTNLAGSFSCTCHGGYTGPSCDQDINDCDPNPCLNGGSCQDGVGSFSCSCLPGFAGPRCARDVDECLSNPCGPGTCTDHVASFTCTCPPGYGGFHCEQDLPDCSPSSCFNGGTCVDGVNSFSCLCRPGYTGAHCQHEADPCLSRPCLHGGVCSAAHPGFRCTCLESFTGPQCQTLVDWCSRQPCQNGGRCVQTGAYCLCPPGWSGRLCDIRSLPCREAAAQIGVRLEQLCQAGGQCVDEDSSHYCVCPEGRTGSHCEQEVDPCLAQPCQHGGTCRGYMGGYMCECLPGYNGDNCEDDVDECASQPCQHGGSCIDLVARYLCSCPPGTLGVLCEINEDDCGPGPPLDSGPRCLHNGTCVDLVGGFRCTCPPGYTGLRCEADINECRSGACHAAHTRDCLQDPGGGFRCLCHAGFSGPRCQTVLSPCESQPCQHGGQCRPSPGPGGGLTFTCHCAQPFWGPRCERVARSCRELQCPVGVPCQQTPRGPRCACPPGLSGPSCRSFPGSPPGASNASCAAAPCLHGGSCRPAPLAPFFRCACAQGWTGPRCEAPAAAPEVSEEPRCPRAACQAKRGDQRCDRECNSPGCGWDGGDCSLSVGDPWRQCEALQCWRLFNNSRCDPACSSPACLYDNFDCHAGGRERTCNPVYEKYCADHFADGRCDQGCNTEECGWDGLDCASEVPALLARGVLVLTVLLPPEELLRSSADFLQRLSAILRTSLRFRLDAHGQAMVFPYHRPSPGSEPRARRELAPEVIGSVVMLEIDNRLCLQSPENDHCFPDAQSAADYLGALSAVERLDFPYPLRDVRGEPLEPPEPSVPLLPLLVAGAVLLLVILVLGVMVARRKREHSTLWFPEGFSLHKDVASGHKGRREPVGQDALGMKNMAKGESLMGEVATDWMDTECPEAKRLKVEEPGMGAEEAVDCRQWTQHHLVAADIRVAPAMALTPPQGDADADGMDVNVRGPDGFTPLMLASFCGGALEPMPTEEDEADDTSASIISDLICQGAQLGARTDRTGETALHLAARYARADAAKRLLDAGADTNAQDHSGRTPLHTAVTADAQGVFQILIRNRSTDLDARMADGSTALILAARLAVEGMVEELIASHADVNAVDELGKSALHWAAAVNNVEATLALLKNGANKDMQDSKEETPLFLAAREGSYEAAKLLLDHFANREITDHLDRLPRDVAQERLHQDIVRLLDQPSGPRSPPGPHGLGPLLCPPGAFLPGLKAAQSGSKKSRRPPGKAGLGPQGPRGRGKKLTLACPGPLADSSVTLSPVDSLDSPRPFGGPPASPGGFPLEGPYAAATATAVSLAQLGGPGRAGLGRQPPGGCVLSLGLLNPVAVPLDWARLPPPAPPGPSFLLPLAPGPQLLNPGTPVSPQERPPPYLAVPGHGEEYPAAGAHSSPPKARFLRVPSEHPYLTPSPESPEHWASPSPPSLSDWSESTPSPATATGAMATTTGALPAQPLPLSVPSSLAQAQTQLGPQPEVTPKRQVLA
Test [20] is described as follows: probe aEGFR binding to arrayed compounds – biochemical, biotinylated probe, 635/667 nm fluorescence, primary screen (AID 1097).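 Further: probe is a biotinylated anti-EGFR antibody binding compounds printed on slides; score combines fluorescence near 667 nm and signal to noise of each spot.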 To be noted: small-molecule microarray, higher = more signal.

For the compound `CN(C)CCCC[C@@H]1NC(=O)[C@@H]2C[C@H](C(=O)NCCCCCCNC(=O)CS)[C@H](c3cccc(OCCO)c3)N2C1=O`, the composite z-score in test [1] was 0.0594; in test [2], 0.353; in test [3], -0.0621; in test [4], 0.628; in test [5], -0.453; in test [6], 0.67. Moreover, the composite z-score in test [7] is 0.838; in test [9], 0.123; in test [10], 0.0373; in [11], 1.39; in [15] it was 1.18; in test [17] it was 0.0575. The composite z-score amounted to 0.333 in test [18], 0.131 in test [19] and 0.124 in [20]. For the same compound, the z-score is -0.786 (inactive) in test [8]; -0.283 (inactive) in test [12]; -0.0576 (inactive) in test [13]; -0.471 (inactive) in [14]; -0.142 (inactive) in test [16].

For `C=CC[C@@]1(C(=O)O)N=C(c2ccc(OCCCO)cc2)O[C@@H]1c1ccccc1CN=[N+]=[N-]`, the composite z-score in test [1] is -0.232; in [2], 0.334; in [3], -0.0518; in [4], 0.744; in [5], 0.955; in [6] it was 1.79. The composite z-score in [7] was 1.08; in test [9], 0.0959; in test [10] it was -0.007; in [11] it was 0.753; in test [15], 3.34; in test [17] it was 0.0806. In addition, the values for the composite z-score in test [18], in [19] and in [20] were 0.373, 0.942 and 0.0209, respectively. Besides, the z-score in [8] was 4 (inactive); in test [12], -1.23 (inactive); in [13], -2.27 (inactive); in [14], -1.95 (inactive); in test [16], 0.788 (inactive).

Consider `C=C(CCCC)/C(=C/C[C@H](OC(C)=O)c1cccc(OCCO)c1)c1cc(C(=O)OC)ccc1OC`, for which the composite z-score in test [1] is 0.0336; in test [2] it was -0.325; in [3], -0.0852; in test [4], -0.0418; in [5] it was -0.393; in [6] it was -0.578. The composite z-score in test [7] was 0.131; in [9] it was -0.221; in test [10], -0.201; in test [11], 0.326; in test [15], 0.628; in [17] it was -0.101. For the same compound, the results for the composite z-score in [18], in test [19] and in test [20] were 1.04, 0.195 and -0.154, respectively. The z-score in test [8] is -0.502 (inactive); in test [12] it was 0.117 (inactive); in test [13], -0.602 (inactive); in [14], -0.894 (inactive); in [16] it was 1.01 (inactive).

Consider `COCCOC(=O)N1C(=O)[C@@]2(c3cc(C#CC4(O)CCCCCC4)ccc31)[C@H](c1ccc(OCCO)cc1)N1[C@H](c3ccccc3)[C@H](c3ccccc3)OC(=O)[C@H]1[C@@H]2C(=O)N1CCCCCCC1`, for which the composite z-score in test [1] came to 1.81; in test [2] it was 0.437; in test [3] it was 0.466; in [4] it was 0.276; in test [5], 1.25; in test [6], 1.77. Moreover, the composite z-score in [7] was determined as 1.29; in test [9], 2.41; in [10], 2.99; in [11], 1.55; in [15], 3.09; in [17] it was 1.15. Also, the composite z-score is 1.82 in [18], 1.11 in test [19] and 0.753 in [20]. Besides, the z-score in test [8] was 0.222 (inactive); in test [12], 1.42 (inactive); in test [13], 0.598 (inactive); in test [14], 3.68 (inactive); in test [16], 0.436 (inactive).

Turning to `NC(=O)[C@@]1(CCS(=O)(=O)c2ccccc2)COC(c2ccc(OCCCO)cc2)=N1`, the composite z-score in [1] worked out at 0.615; in test [2], 0.0735; in test [3] it was 0.0777; in [4], 0.0833; in [5] it was 0.963; in test [6] it was 1.78. Moreover, the composite z-score was 0.832 in [7]; 0.194 in test [9]; -0.112 in test [10]; -0.617 in test [11]; 1.28 in test [15]; 0.158 in test [17]. Besides, the composite z-score in test [18] was -0.0167; in test [19], -0.57; in [20] it was -0.0826. Further, the z-score is -0.429 (inactive) in test [8]; -0.0133 (inactive) in test [12]; -0.213 (inactive) in [13]; 0.0084 (inactive) in test [14]; 0.817 (inactive) in [16].
